# From PubChem BioAssay (Tox21)
# Results filed as inconclusive are left out. Where a call stands in place of a potency, no number is given. Activity calls are given as the source filed them. The call rests on the fitted dose curve.
# Assay: qHTS assay for small molecules that induce genotoxicity in human embryonic kidney cells expressing luciferase-tagged ATAD5 - cell viability (AID 651634); further: nearly all actives have a fitted effect of over 25% in size
# Conditions: HEK293T ATAD5-luc cells viability, CellTiter-Fluor, 15.5 h; series mostly up to 83.3 µM
# Source text: National Center for Advancing Translational Sciences [NCATS]
# NIH Chemical Genomics Center [NCGC]
# U.S. Environmental Protection Agency [EPA]
# National Institutes of Environmental Health Sciences [NIEHS]
# National Toxicology Program [NTP]
# U.S. Food and Drug Administration [FDA]
# Enhanced Level of Genome Instability Gene 1 (ELG1; human ATAD5) protein levels increase in response to various types of DNA damage. Using a luciferase reporter-gene tagged with ElG1, a cell-based assay [developed by Kyungjae Myung, NHGRI, NIH] was used to measure the induction of ATAD5 in human embryonic kidney cells (HEK293T). So, increase in luciferase activity can be used to identify the compounds that cause genetic stress. In addition to genotoxicity, these cells were also used to test for cytotoxicity by measuring the protease activity within live cells.
# Tox21 Assay Protocol Summary:
# For cytotoxicity screening, 2,000 cells in 5 uL/well were dispensed into white, solid-bottom 1536-well plates using a Multidrop Combi (Thermo Scientific) dispenser. Following transfer of 23 nL compound or DMSO vehicle by a pin tool, the plates were incubated 15.5 hr at 37C and 5% CO2. 1 ul CellTiter-Fluor reagent (Promega, Madison, WI) was then added to each plate and following 30 min incubation at 37C, fluorescence intensity was quantified on a ViewLux CCD-based plate reader.
# Potency means the concentration at half of the fitted maximal effect.
row,SMILES,Potency
1,CCCCCCCCOC(=O)c1ccc(C(=O)OCCCCCCCC)c(C(=O)OCCCCCCCC)c1,inactive
2,CC(C)=CCOc1c2occc2cc2ccc(=O)oc12,inactive
3,Cc1ccccc1CCl,inactive
4,Cl/C=C\C[N+]12CN3CN(CN(C3)C1)C2,inactive
5,O=Cc1ccc2c(c1)OCO2,inactive
6,O=NN1CCNCC1,inactive
7,CCn1cc[n+](C)c1,inactive
8,COP(=O)(OC)O/C(=C/Cl)c1cc(Cl)c(Cl)cc1Cl,inactive
9,CCc1ccc(C(=O)NN(C(=O)c2cc(C)cc(C)c2)C(C)(C)C)cc1,486 nM (active)
10,CCCN(CCC)c1c([N+](=O)[O-])cc(S(C)(=O)=O)cc1[N+](=O)[O-],inactive
11,CC(=O)c1cc2c(cc1C)C(C)(C)C(C)CC2(C)C (stereo not given),inactive
12,COC(=O)c1cncn1C(C)c1ccccc1 (stereo not given),inactive
13,C=COC(C)=O,inactive
14,N#CCC#N,inactive
15,O=C(CBr)c1ccccc1,inactive
16,C=CC(=O)OC(C)(C)C,inactive
17,CN1C(=O)NC(=O)C(C)(C2=CCCCC2)C1=O (stereo not given),inactive
18,NCC(CC(=O)O)c1ccc(Cl)cc1 (stereo not given),inactive
19,[CH3][Sn]([CH3])([Cl])[Cl],inactive
20,CCOP(=O)(OCC)Oc1ccc([N+](=O)[O-])cc1,inactive

row,SMILES,Potency
1,O=S(=O)(O)C(F)(F)C(F)(F)C(F)(F)C(F)(F)F,inactive
2,OC(c1ccc(Cl)cc1)(c1ccc(Cl)cc1)c1cccnc1,inactive
3,CCCCCCCCCC(=O)O[C@H]1CC[C@H]2[C@@H]3CCC4=CC(=O)CC[C@@H]4[C@H]3CC[C@]12C,inactive
4,CCOc1ccc(C(C)(C)COCc2cccc(Oc3ccccc3)c2)cc1,inactive
5,CC(c1ccc(O)cc1)(c1ccc(O)cc1)c1ccc(O)cc1,inactive
6,CCCCOC(=O)c1ccccc1C(=O)OCc1ccccc1,inactive
7,Brc1ccccc1,inactive
8,ClCCCCBr,inactive
9,ClCc1ccccc1,inactive
10,CCC(Br)(CC)C(=O)NC(N)=O,inactive
11,O=C(CCl)c1ccc(Cl)cc1Cl,inactive
12,C=CC(=O)OCC(C)O (stereo not given),inactive
13,COCC(C)N(C(=O)CCl)c1c(C)csc1C (stereo not given),inactive
14,COC(=O)C(C)N(C(=O)Cc1ccccc1)c1c(C)cccc1C (stereo not given),inactive
15,N#Cc1cc(I)c(O)c(I)c1,inactive
16,COc1nn(CSP(=S)(OC)OC)c(=O)s1,inactive
17,CCCN(CC1CC1)c1c([N+](=O)[O-])cc(C(F)(F)F)cc1[N+](=O)[O-],inactive
18,N#CCc1ccccc1,inactive
19,CC(C)(Cl)[N+](=O)[O-],inactive
20,O=C(O)CC(Cl)C(=O)O (stereo not given),inactive
